Laboratory results taken from PubChem BioAssay (Tox21).
Several values for one entry are separate records, joined by “and”; a condition that tells them apart may be missing. Equal values may be shown once. Inconclusive results are not listed. Where a call stands in place of a potency, no number is given. Some compounds were tested as several samples or in several runs, with calls that do not always agree. Activity calls are given as the source filed them. Calls come from the whole dose curve; as a rule, active = well fitted curve in the direction sought with a large enough effect in the repeat runs; inconclusive = weak or mixed curves; inactive = no such curve, though single readings can be large; an effect the other way counts as inactive or inconclusive.

Assay: A CellTox Green Cytotoxicity Assay to monitor cytotoxicity in HEK293 cells - 0 hour (AID 1224869); note: nearly all actives have a fitted effect of over 50% in size
Conditions: CellTox Green fluorescence; series mostly up to 76.8 µM
Outline: (§1)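 Read-out: fluorescence of a cell-impermeant cyanine dye staining DNA of dead cells, proportional to cytotoxicity. HEK293, 600 cells/well with reagent, compound (23 nL DMSO) added after 5 h; reads at 0, 8, 16, 24, 32, 40 h.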

Structure (SMILES) | outcome
C=CCc1cc(OC)c2c(c1)OCO2 | inactive
CC#Cc1cc(C)nc(Nc2ccccc2)n1 | inactive
N#CC(Br)(Br)C(N)=O | inactive
C=C1CC[C@@]2(O)[C@H]3Cc4ccc(O)c5c4[C@@]2(CCN3CC2CC2)[C@H]1O5 | inactive
CC[C@H](O)C(C[C@H](C)N(C)C)(c1ccccc1)c1ccccc1 | inactive
NCC1(CC(=O)O)CCCCC1 | inactive
[O-][Br+2]([O-])O | inactive
NNC(N)=O | inactive
CNC(=O)O/N=C(/CSC)C(C)(C)C | inactive
CC(Cc1ccccc1)NCCCCl (stereo not given) | inactive
CCCCCCCCSC(=O)Oc1cc(Cl)nnc1-c1ccccc1 | inactive
CC(C)(C)c1cc(O)ccc1O | inactive

Assay: qHTS RealTime-Glo MT Cell Viability Assay in HepG2 cells - 40 hour (AID 1224870); note: nearly all actives have a fitted effect of over 50% in size; note: potency is the fitted concentration of half-maximal effect
Conditions: RealTime-Glo luminescence; series mostly up to 76.8 µM
Outline: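 Real-time viability: cells seeded at 600 per well together with NanoLuc and cell-permeant prosubstrate, compounds added after 5 h incubation. Luminescence tracked at 0, 8, 16, 24, 32 and 40 h of exposure.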

Structure (SMILES) | Potency | activity change, negative = cytotoxic
CCCC[N+](=O)[O-] | inactive | 
BrCC1CO1 (stereo not given) | inactive | 
CCC1(c2ccccc2)CCC(=O)NC1=O (stereo not given) | inactive | 
ClC(Cl)(Cl)Cl | inactive | 
CCc1ccc(C2CCNCC2)cc1 | inactive | 
CC(C)C(C)(N)C#N (stereo not given) | inactive | 
CC(C)(C)C(=O)C(Cl)Cl | inactive | 
CN(C)C(=O)Oc1cc(OC(=O)N(C)C)cc(C(O)CNC(C)(C)C)c1 (stereo not given) | inactive | 
CCOC(=O)NC(C)(C)Cc1ccc(Cl)cc1 | inactive | 
C=C(Cl)CSC(=S)N(CC)CC | inactive | 
O=P(O)(O)CN(CP(=O)(O)O)CP(=O)(O)O | inactive | 
CN(C)CCc1c[nH]c2cccc(OP(=O)(O)O)c12 | inactive | 
Cn1c(N)nc2c3cccnc3ccc21 | inactive | 
O=C1C2CC=CCC2C(=O)N1SC(Cl)(Cl)Cl (stereo not given) | inactive and 19.2 µM (active) | 
CCNc1nc(NCC)nc(SC)n1 | inactive | 
N[C@@H](Cc1ccc(Oc2cc(I)c(O)c(I)c2)c(I)c1)C(=O)O | inactive | 
Clc1ccc(C(Cl)(Cl)Cl)cn1 | inactive | 
CCNc1nc(Cl)nc(NC(C)(C)C)n1 | inactive | 

Structure (SMILES) | Potency | activity change, negative = cytotoxic
COc1ccc2c(C(=O)c3ccc(Cl)cc3)c(C)n(CC(=O)O)c2c1 | inactive | 
CCCOC(=O)c1cncn1C(C)c1ccccc1 (stereo not given) | inactive | 
CCOC(=O)C(Cl)Cc1cc(-n2nc(C)n(C(F)F)c2=O)c(F)cc1Cl (stereo not given) | inactive | 
COc1ccc(CN2CCNCC2)c(OC)c1OC | inactive | 
CCOP(=S)(OCC)SCCl | inactive | 
CC(=O)OCC1=C(C(=O)O)N2C(=O)[C@@H](N)[C@H]2SC1 |  | 3.09% [at 15.8 µM] (inactive)
C=CCc1cc(OC)c2c(c1)OCO2 | inactive | 
CC#Cc1cc(C)nc(Nc2ccccc2)n1 | inactive | 
N#CC(Br)(Br)C(N)=O | inactive | 
C=C1CC[C@@]2(O)[C@H]3Cc4ccc(O)c5c4[C@@]2(CCN3CC2CC2)[C@H]1O5 | inactive | 
CC[C@H](O)C(C[C@H](C)N(C)C)(c1ccccc1)c1ccccc1 | inactive | 
NCC1(CC(=O)O)CCCCC1 | inactive | 
[O-][Br+2]([O-])O | inactive | 
NNC(N)=O | inactive | 
CNC(=O)O/N=C(/CSC)C(C)(C)C | inactive | 
CC(Cc1ccccc1)NCCCCl (stereo not given) | inactive | 
CCCCCCCCSC(=O)Oc1cc(Cl)nnc1-c1ccccc1 | inactive | 
CC(C)(C)c1cc(O)ccc1O | inactive | 

Assay: A CellTox Green Cytotoxicity Assay to monitor cytotoxicity in HEK293 cells - 40 hour (AID 1224871); note: nearly all actives have a fitted effect of over 45% in size; note: potency is the fitted concentration of half-maximal effect
Conditions: CellTox Green fluorescence; series mostly up to 76.8 µM
Outline: as §1

Structure (SMILES) | Potency | cytotoxicity increase
CCCC[N+](=O)[O-] | inactive | 
BrCC1CO1 (stereo not given) | inactive | 
CCC1(c2ccccc2)CCC(=O)NC1=O (stereo not given) | inactive | 
ClC(Cl)(Cl)Cl | inactive | 
CCc1ccc(C2CCNCC2)cc1 | inactive | 
CC(C)C(C)(N)C#N (stereo not given) | inactive | 
CC(C)(C)C(=O)C(Cl)Cl | inactive | 
CN(C)C(=O)Oc1cc(OC(=O)N(C)C)cc(C(O)CNC(C)(C)C)c1 (stereo not given) | inactive | 
C=C(Cl)CSC(=S)N(CC)CC | inactive | 
O=P(O)(O)CN(CP(=O)(O)O)CP(=O)(O)O |  | 32.5% [at 15.8 µM] (inactive)
CN(C)CCc1c[nH]c2cccc(OP(=O)(O)O)c12 | inactive | 
Cn1c(N)nc2c3cccnc3ccc21 | inactive | 
O=C1C2CC=CCC2C(=O)N1SC(Cl)(Cl)Cl (stereo not given) | 6.81 µM (active) | 
CCNc1nc(NCC)nc(SC)n1 | inactive | 
N[C@@H](Cc1ccc(Oc2cc(I)c(O)c(I)c2)c(I)c1)C(=O)O | inactive | 
Clc1ccc(C(Cl)(Cl)Cl)cn1 | 34.7 µM (active) | 

Structure (SMILES) | Potency | cytotoxicity increase
CCNc1nc(Cl)nc(NC(C)(C)C)n1 | inactive | 
COc1ccc2c(C(=O)c3ccc(Cl)cc3)c(C)n(CC(=O)O)c2c1 | inactive | 
CCCOC(=O)c1cncn1C(C)c1ccccc1 (stereo not given) | inactive | 
CCOC(=O)C(Cl)Cc1cc(-n2nc(C)n(C(F)F)c2=O)c(F)cc1Cl (stereo not given) | inactive | 
COc1ccc(CN2CCNCC2)c(OC)c1OC | inactive | 
CC(=O)OCC1=C(C(=O)O)N2C(=O)[C@@H](N)[C@H]2SC1 |  | -4.55% [at 15.8 µM] (inactive)
CC#Cc1cc(C)nc(Nc2ccccc2)n1 | inactive | 
N#CC(Br)(Br)C(N)=O | inactive | 
CC[C@H](O)C(C[C@H](C)N(C)C)(c1ccccc1)c1ccccc1 | inactive | 
NCC1(CC(=O)O)CCCCC1 | inactive | 
[O-][Br+2]([O-])O | inactive | 
NNC(N)=O | inactive | 
CNC(=O)O/N=C(/CSC)C(C)(C)C | inactive | 
CC(Cc1ccccc1)NCCCCl (stereo not given) | inactive | 
CCCCCCCCSC(=O)Oc1cc(Cl)nnc1-c1ccccc1 | inactive | 
CC(C)(C)c1cc(O)ccc1O | inactive | 
